Test results published in PubChem BioAssay.
Active and inactive are the calls of the source. Unless noted, the rule behind the calls is not given here.

What was measured:
[1] = A549 cell viability effects, profiling panel, calcein-AM fluorescence, 48 h, basal (AID 1162); details: higher = more signal; note: test concentration not given here
[2] = adipocyte viability effects, profiling panel, cell-based, 3T3-L1 adipocytes, calcein-AM fluorescence, 48 h, basal (AID 1163); details: 3T3-L1 adipocytes viability, higher = more signal; note: test concentration not given here
[3] = HepG2 cell viability effects, profiling panel, calcein-AM fluorescence, 48 h, basal (AID 1164); details: higher = more signal; note: test concentration not given here
[4] = MM1S cell viability effects, profiling panel, calcein-AM fluorescence, 48 h, basal (AID 1165); details: higher = more signal;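 note: viability of MM1S multiple myeloma cells under basal unstimulated conditions; test concentration not given here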
[5] = basal RPMI8226 viability, no added stimulus, profiling panel, cell-based, calcein-AM fluorescence, 48 h, PK04 Diversity Set (AID 1166); details: RPMI8226 myeloma viability, higher = more signal;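 note: cells grown under basal conditions without added stimulus; test concentration not given here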
[6] = basal HepG2 mitochondrial membrane potential changes, profiling panel, cell-based, JC-1 fluorescence, 24 h, 100 nL compound (AID 1167); details: higher = more signal; note: test concentration not given here
[7] = basal 3T3-L1 adipocyte mitochondrial potential changes, profiling panel, cell-based, JC-1 fluorescence, 3T3-L1 adipocytes, 24 h, 100 nL compound (AID 1168); details: JC-1 mitochondrial fluorescence, higher = more signal, called active from +8 up or from −8 down; note: test concentration not given here
[8] = basal RPMI8226 mitochondrial membrane potential changes, profiling panel, cell-based, JC-1 fluorescence, 24 h, 100 nL compound (AID 1169); details: RPMI8226 myeloma, JC-1 mitochondrial potential fluorescence, higher = more signal; note: test concentration not given here
[9] = basal MM1S mitochondrial membrane potential changes, profiling panel, cell-based, JC-1 fluorescence, 24 h, 100 nL compound (AID 1170); details: higher = more signal; note: test concentration not given here
[10] = A549 lung cancer cell viability effects, profiling panel, resazurin fluorescence, 24 h, PK04 Diversity Set (AID 1171); details: higher = more signal, called active from +8 up or from −8 down; note: test concentration not given here
[11] = HepG2 liver cancer cell viability effects, profiling panel, resazurin fluorescence, 24 h, PK04 Diversity Set (AID 1172); details: higher = more signal; note: test concentration not given here
[12] = basal S. cerevisiae growth modulation, no modifier, primary screen, OD600, strain BY4716, 24 h, basal condition (AID 1173); details: OD600, 24 h, higher = more signal, called active from +8 up or from −8 down
[13] = MM1S myeloma cell viability, profiling panel, resazurin fluorescence, basal, 24 h, PK04 Diversity Set (AID 1174); details: higher = more signal, called active from +8 up or from −8 down;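 note: MM1S multiple myeloma cell line; test concentration not given here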
[14] = target: Dihydroorotate dehydrogenase (quinone), mitochondrial (Plasmodium falciparum (isolate 3D7)) (UniProt Q08210); assay: PfDHODH enzyme inhibitors, primary screen, biochemical, C-terminal His tag, absorbance 600 nm (AID 1175); details: DCIP absorbance 600 nm, higher = more signal, called active from +8 up or from −8 down;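 note: recombinant parasite enzyme with a five histidine tag at its C terminus; test concentration not given here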
[15] = P. aeruginosa biofilm formation inhibitors, primary screen, strain PAO1, LB-PBS medium, absorbance 600 nm (AID 1176); note: test concentration not given here; details: P. aeruginosa PAO1 growth/biofilm, A600, 12 h; higher = more signal
[16] = S. cerevisiae RM11-1a growth modifiers, primary screen, strain RM11-1a, OD600, basal, 24 h (AID 1177); details: OD600, 24 h, higher = more signal, called active from +8 up or from −8 down;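 note: cultures grown under basal conditions with no added stressor; test concentration not given here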
[17] = E. coli acrAB mutant growth effects, primary screen, E. coli filamentation inducers, strain DRC39, OD650, 24 h (AID 1178); details: higher = more signal, called active from +8 up or from −8 down;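 note: growth measured as culture turbidity by optical density at 650 nm; test concentration not given here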
[18] = E. coli acrAB mutant growth effects, primary screen, E. coli filamentation inducers, strain DRC39, OD650, 48 h (AID 1179);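 note: screen aims at cell division blockers that make cells filament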; details: E. coli DRC39 delta-acrAB growth, higher = more signal, called active from +8 up or from −8 down
[19] = RPMI8226 myeloma cell viability, profiling panel, resazurin fluorescence, basal, 24 h, PK04 Diversity Set (AID 1180); details: higher = more signal;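 note: RPMI8826 multiple myeloma cell line at 5000 cells per well; test concentration not given here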
[20] = target: E3 ubiquitin-protein ligase XIAP (Homo sapiens) (UniProt P98170); assay: XIAP binders, primary screen, biophysical, small-molecule microarray, fluorescence 635 nm (AID 1181); details: small-molecule microarray binding, higher = more signal;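 note: score merges 667 nm emission and signal to noise over triplicate slides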
E3 ubiquitin-protein ligase XIAP (Homo sapiens), sequence (P98170 whole entry, looked up): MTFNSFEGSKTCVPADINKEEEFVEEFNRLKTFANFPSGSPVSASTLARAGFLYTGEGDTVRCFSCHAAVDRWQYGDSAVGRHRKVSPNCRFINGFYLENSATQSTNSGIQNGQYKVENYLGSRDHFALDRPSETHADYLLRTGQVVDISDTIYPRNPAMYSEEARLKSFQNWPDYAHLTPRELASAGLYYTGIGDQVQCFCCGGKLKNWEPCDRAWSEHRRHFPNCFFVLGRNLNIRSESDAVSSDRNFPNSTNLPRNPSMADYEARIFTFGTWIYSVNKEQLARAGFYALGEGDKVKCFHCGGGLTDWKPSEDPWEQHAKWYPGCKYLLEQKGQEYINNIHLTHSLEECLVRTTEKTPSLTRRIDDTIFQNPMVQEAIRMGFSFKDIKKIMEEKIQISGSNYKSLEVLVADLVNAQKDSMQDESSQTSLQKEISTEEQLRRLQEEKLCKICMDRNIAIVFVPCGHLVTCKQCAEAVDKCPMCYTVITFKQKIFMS

Dihydroorotate dehydrogenase (quinone), mitochondrial (Plasmodium falciparum (isolate 3D7)), sequence (Q08210 whole entry, looked up): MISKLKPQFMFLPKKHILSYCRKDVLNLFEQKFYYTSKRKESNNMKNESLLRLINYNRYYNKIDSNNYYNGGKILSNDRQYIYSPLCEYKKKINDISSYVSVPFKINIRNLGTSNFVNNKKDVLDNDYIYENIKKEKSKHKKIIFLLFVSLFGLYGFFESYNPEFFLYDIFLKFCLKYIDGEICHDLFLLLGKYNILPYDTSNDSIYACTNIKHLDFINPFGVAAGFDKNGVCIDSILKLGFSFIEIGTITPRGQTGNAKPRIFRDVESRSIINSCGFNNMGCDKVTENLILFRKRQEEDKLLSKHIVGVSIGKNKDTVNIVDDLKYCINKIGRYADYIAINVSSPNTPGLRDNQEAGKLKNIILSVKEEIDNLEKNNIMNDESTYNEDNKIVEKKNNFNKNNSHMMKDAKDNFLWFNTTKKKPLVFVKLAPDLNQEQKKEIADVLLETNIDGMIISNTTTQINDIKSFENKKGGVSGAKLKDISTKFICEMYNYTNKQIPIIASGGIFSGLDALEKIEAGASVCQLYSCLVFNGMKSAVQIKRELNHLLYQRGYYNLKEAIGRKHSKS

Compound	z-score [1]	z-score [2]	z-score [3]	z-score [4]	z-score [5]	z-score [6]	z-score [7]	z-score [8]	z-score [9]	z-score [10]	z-score [11]	z-score [12]	z-score [13]	composite z-score [14]	z-score [15]	z-score [16]	z-score [17]	z-score [18]	z-score [19]	composite z-score [20]
COC(=O)C1=CC(c2ccc(CO)cc2)=CC(c2cccs2)N(Cc2cccc(OC(F)(F)F)c2)C=C1C(=O)OC (stereo not given)	-0.425	0.531	-0.282	-1.63	-2.08	-0.908	-1.25 (inactive)	-0.838	-0.459	-0.0711 (inactive)	-0.55	-0.871 (inactive)	-1.67 (inactive)	-5.67 (inactive)	0.683 (inactive)	1.62 (inactive)	0.0045 (inactive)	-0.964 (inactive)	-0.701	0.109
COC(=O)C(CC#Cc1ccc2c(c1)[C@]1(C(=O)N2)[C@H](C(=O)N2CCCCCCC2)[C@H]2C(=O)O[C@H](c3ccccc3)[C@H](c3ccccc3)N2[C@@H]1c1ccc(O)cc1)C(=O)OC	0.654	1.27	0.294	-1.25	-0.248	-0.21	-0.0509 (inactive)	0.145	-1.15	-0.429 (inactive)	0.436	-0.636 (inactive)	0.636 (inactive)	-0.665 (inactive)	0.473 (inactive)	-0.016 (inactive)	-0.177 (inactive)	-0.312 (inactive)	0.402	0.0512
COCCOC(=O)N1C(=O)[C@@]2(c3cc(C#CC4=CCCCC4)ccc31)[C@H](C(=O)NC[C@H](O)c1ccccc1)[C@H]1C(=O)O[C@H](c3ccccc3)[C@H](c3ccccc3)N1[C@@H]2c1ccccc1OCCO	-1.03	-0.383	-3.29	-3.21	-4.04	-1.46	2.6 (inactive)	-0.804	-1.67	-1.43 (inactive)	-1.57	1.76 (inactive)	-4.83 (inactive)	0.271 (inactive)	3.52 (inactive)	2.69 (inactive)	-0.504 (inactive)	-0.542 (inactive)	-4.64	0.175
CN1C(=O)C2C=CC(C(O)C3CC=CCC3)N(Nc3ccccc3)C2C1=O (stereo not given)	-0.653	-1.14	-0.661	0.228	-1.56	-0.965	-0.117 (inactive)	0.116	-0.608	-0.293 (inactive)	-0.488	0.122 (inactive)	-0.533 (inactive)	0.0707 (inactive)	0.847 (inactive)	0.0862 (inactive)	-1.11 (inactive)	-0.196 (inactive)	-0.568	0.301
C=C(CCCC)C(=O)CC[C@@H](OC(C)=O)c1ccccc1OCCO	0.509	-0.0795	-0.54	-2.62	-1.67	-0.684	1.08 (inactive)	-0.76	0.93	0.288 (inactive)	-0.0263	-12.5 (active)	0.304 (inactive)	-2.71 (inactive)	0.0022 (inactive)	2.05 (inactive)	0.662 (inactive)	0.378 (inactive)	-0.277	-0.193
CCCC[C@@H]1C[C@H]1[C@@H](NC(=O)c1ccccc1)c1ccccc1C(F)(F)F	-0.407	0.128	-0.0379	-1.69	-0.947	-1.06	-0.895 (inactive)	-0.472	-0.573	2.38 (inactive)	0.826	0.66 (inactive)	-0.159 (inactive)	-0.454 (inactive)	0.951 (inactive)	-0.114 (inactive)	-0.372 (inactive)	-0.464 (inactive)	0.0311	-0.261
C=C(C)[C@@H]1CC=C(C(O)C2C=CC3C(=O)NC(=O)C3N2Nc2ccccn2)CC1 (stereo not given in full)	-0.592	-1.11	-0.914	0.0217	-0.97	-1.66	0.344 (inactive)	0.921	-0.0607	-0.981 (inactive)	-1.3	-0.252 (inactive)	-1.48 (inactive)	0.291 (inactive)	1.99 (inactive)	-0.0819 (inactive)	-0.575 (inactive)	-0.339 (inactive)	-2.2	0.287
Cc1ccc(S[C@]2(C(=O)NC(C)C)CC(=O)N(Cc3cc(C(F)(F)F)cc(C(F)(F)F)c3)[C@@H]2c2ccc(CO)cc2I)cc1	0.813	-0.477	0.678	-1.66	-2.24	0.517	0.667 (inactive)	-0.455	-1.79	-0.101 (inactive)	0.53	-2.86 (inactive)	-2.27 (inactive)	0.4 (inactive)	0.447 (inactive)	-0.59 (inactive)	0.498 (inactive)	1.02 (inactive)	-2.55	-0.209
COc1ccc([C@H]2C[C@H]3C(Br)=C[C@]2(OC)C(=O)[C@]32CO2)cc1	-0.909	-0.105	-1.19	-2.1	-0.393	-2.15	-0.414 (inactive)	-1.07	-0.717	0.596 (inactive)	0.531	-3.26 (inactive)	-0.677 (inactive)	-0.314 (inactive)	0.662 (inactive)	-0.173 (inactive)	0.238 (inactive)	0.205 (inactive)	-0.139	-0.0599
O=C(NCC(F)(F)F)[C@@H]1c2ccccc2C(=O)N(Cc2ccccc2Cl)[C@H]1c1ccc(CO)cc1	1.25	-0.0448	0.343	0.189	-0.317	1.48	-0.198 (inactive)	-0.65	0.499	1.26 (inactive)	0.519	-0.331 (inactive)	0.403 (inactive)	-0.731 (inactive)	0.277 (inactive)	-0.562 (inactive)	0.113 (inactive)	0.183 (inactive)	0.641	0.282
COc1ccc([Si](C)(C)[C@@H]2[C@@H](CC(=O)N(CCO)Cc3ccccc3)O[C@]3(C(=O)N(Cc4cccc(N5CCC5=O)c4)c4ccccc43)[C@H]2C)cc1	-1.45	1.5	-2.2	-2.55	-4.06	0.952	-0.0485 (inactive)	-0.917	-0.523	-1.82 (inactive)	-1.51	0.328 (inactive)	-2.9 (inactive)	-0.645 (inactive)	0.708 (inactive)	1.32 (inactive)	0.882 (inactive)	-0.0661 (inactive)	-2.08	0.154
[N-]=[N+]=NCc1ccccc1C[C@]1(C(=O)N2CCCCC2)N=C(c2ccc(OCCCO)cc2)O[C@H]1c1ccccc1CN=[N+]=[N-]	0.0482	0.628	-0.503	-2.92	-4.22	0.675	-0.539 (inactive)	-1.19	-1.69	-0.179 (inactive)	-0.182	1.06 (inactive)	-1.32 (inactive)	-0.266 (inactive)	1.76 (inactive)	0.736 (inactive)	0.0687 (inactive)	-0.352 (inactive)	-2.22	0.377
Cc1ccc(S[C@]2(C(=O)NCCCN(C)C)CC(=O)N(Cc3ccccc3)[C@@H]2c2ccc(CO)cc2I)cc1	1.03	0.927	0.914	-3.64	-2.38	1.65	-0.645 (inactive)	-0.643	-0.822	0.0027 (inactive)	-0.896	-4.78 (inactive)	-2.94 (inactive)	-1.38 (inactive)	-0.369 (inactive)	-1.03 (inactive)	-0.361 (inactive)	-0.554 (inactive)	-2.15	-0.0848
COc1cc(CO)cc(I)c1O[C@H]1C=C(C(=O)NCCO)C[C@@H](N(CC2CCCCC2)C(=O)c2cc3ccccc3oc2=O)[C@@H]1O	0.846	-0.5	0.206	1.01	-1.1	0.919	-0.294 (inactive)	-0.806	-0.467	-0.206 (inactive)	0.479	-0.514 (inactive)	0.308 (inactive)	-0.23 (inactive)	0.343 (inactive)	0.372 (inactive)	0.663 (inactive)	0.283 (inactive)	0.393	-0.12
CC(C)(C)OC(=O)CC[C@]1(C(=O)N2CCCCC2)N=C(c2ccc(OCCCO)cc2)O[C@H]1c1ccccc1	2.04	1.24	1.01	0.523	-1.04	2.2	2.09 (inactive)	-0.123	0.317	-0.354 (inactive)	-0.302	-1.05 (inactive)	-1.37 (inactive)	-0.892 (inactive)	0.0937 (inactive)	-0.374 (inactive)	0.627 (inactive)	0.837 (inactive)	-0.128	0.354
C=CCC(OC(C)=O)[C@@H]1[C@@H](N(Cc2cccc3ccccc23)C(=O)Cc2ccc(F)cc2)c2cc(OCCCO)ccc2N1C(=O)Cc1ccc2ccccc2c1 (stereo not given in full)	0.677	-0.399	0.607	0.853	-0.538	1.72	0.38 (inactive)	-0.0877	-0.24	0.775 (inactive)	0.549	0.595 (inactive)	0.295 (inactive)	-0.373 (inactive)	0.195 (inactive)	0.0764 (inactive)	-0.283 (inactive)	0.4 (inactive)	-1.29	-0.0332
O=C1O[C@H](c2ccccc2)[C@H](c2ccccc2)N2[C@H]1[C@@H](C(=O)NC[C@H](O)c1ccccc1)[C@]1(C(=O)Nc3ccc(C#CC4(O)CCCCCC4)cc31)[C@H]2c1ccc(OCCO)cc1	-1.2	0.694	0.643	-1.29	-0.587	-1.32	1.78 (inactive)	-0.842	-0.469	0.132 (inactive)	-0.148	0.359 (inactive)	-0.15 (inactive)	-1.82 (inactive)	1.9 (inactive)	1.68 (inactive)	1.66 (inactive)	0.855 (inactive)	0.931	-0.168
